From PubChem BioAssay
CHRM1 antagonist: blocks human M1 muscarinic receptor; CHO-K1 hM1, Fluo-8 calcium fluorescence, ACh EC80 antagonist; inhibition, % at 3 µM; 1.3% of 360,000 active;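 active = percent inhibition above its own plate's cutoff, namely the mean of that plate's compound wells plus 3 SD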;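 also: peak over basal fluorescence ratio during 140 s after agonist addition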
Target sequence (P11229 whole entry, looked up): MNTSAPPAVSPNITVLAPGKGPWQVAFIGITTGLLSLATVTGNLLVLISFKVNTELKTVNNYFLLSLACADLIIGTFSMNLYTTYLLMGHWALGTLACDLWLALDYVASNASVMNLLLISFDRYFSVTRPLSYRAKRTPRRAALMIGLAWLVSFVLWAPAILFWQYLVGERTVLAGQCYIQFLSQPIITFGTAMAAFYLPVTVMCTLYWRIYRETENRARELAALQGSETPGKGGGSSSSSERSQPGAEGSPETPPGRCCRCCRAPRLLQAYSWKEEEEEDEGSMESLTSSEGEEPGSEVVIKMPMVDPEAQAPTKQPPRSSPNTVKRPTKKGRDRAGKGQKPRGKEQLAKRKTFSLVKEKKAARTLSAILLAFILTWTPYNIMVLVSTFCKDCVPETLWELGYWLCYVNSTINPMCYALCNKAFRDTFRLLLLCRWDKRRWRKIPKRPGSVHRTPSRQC
CHO-K1 Ca antag: nonselective inhibitor or artifact in parental CHO-K1 cells | ATP-induced calcium, Fluo-8 fluorescence | inhibition, % at 3 µM | 0.6% of 360,000 active;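 active = inhibition above a per-plate cutoff, the plate's mean sample inhibition plus 3 SD, cut at about 24% in these data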
CHRM1 agonist: activates human CHRM1 receptor; P11229; CHO-K1 hM1, Fluo-8 calcium fluorescence, agonist mode; 0% DMSO, 100% acetylcholine EC100; activation, % at 3 µM; 0.33% of 360,000 active; AID 588814;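 active = activation above the run's mean compound activation plus 3 SD, cut at about 16% in these data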;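 also: peak over basal fluorescence ratio within a 140 s kinetic read after compound addition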
M1 PAM: human CHRM1 positive allosteric modulation; P11229; CHO-K1 hM1, Fluo-8 calcium fluorescence, ACh EC20; 0% = ACh EC20, 100% = maximal ACh; activation, % at 3 µM; 0.088% of 360,000 active; AID 588819; in the data active = activation above about 19%, passing the limit was not always enough
M1 PAM parental: counter-screen for M1 PAMs: effect in parental CHO-K1 cells | ATP EC20, Fluo-8 calcium fluorescence; 0% at ATP EC20, 100% at ATP max | activation, % at 3 µM | 0.02% of 360,000 active;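 active = activation above the run cutoff, the mean activation of all test compounds plus 3 SD, cut at about 40% in these data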;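 also: peak over basal fluorescence ratio in a 140 s read after ATP addition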
M1 ag parental: M1 agonist counterscreen hit in parental CHO-K1 cells. AID 602248. 0.48% of 360,000 active. activation, % at 3 µM. Fluo-8 calcium fluorescence; scaled to maximal ATP response, vehicle zero; in the data active = activation above about 15%;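 also: untransfected CHO-K1 host cells lacking M1 receptor as counterscreen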
Each line names hits and unclear results; the compound was inactive in the other large screens; ! = not confirmed by another sample. Sampled rows, rich in hits. Any-hit rate of the full collection: about 2.4%.

COc1ccccc1CC(=O)N1CCN(CCc2ccccc2)CC1	CHO-K1 Ca antag 24.9
CCOP(=O)(OCC)C(NC(=O)c1ccccc1)C(Cl)(Cl)Cl (configuration not stated)	CHO-K1 Ca antag 24.1
C=CCn1c(O)c(C(CC)=Nc2ccc(N(CC)CC)cc2)c(=O)[nH]c1=O	none
CCCc1cc(=O)oc2cc(OCC(=O)N3CCC(C(=O)O)(c4ccccc4)CC3)ccc12	CHO-K1 Ca antag 24.6
Cc1cc(C(=O)CS(=O)(=O)c2ccc(F)cc2)cc(C)c1OC(=O)N(C)C	none
Cc1ccc(C2CC3CCC(C2)N3Cc2ccccc2F)cc1 (configuration not stated)	none
Cn1c(C(=O)O)c(CC(=O)N2CCN(Cc3ccccc3)CC2)c2ccccc21	none
CN(C)CC#CCC(O)(c1ccccc1)C1CCCC1 (configuration not stated)	CHRM1 antagonist 99.4, CHO-K1 Ca antag 24.8
O=C(c1ccc(C(F)(F)F)cc1)C1CCCN(Cc2ccc(CO)o2)C1 (configuration not stated)	CHRM1 antagonist 61.1
O=C(OC1CCN(CCCl)CC1)C(c1ccccc1)c1ccccc1	none
O=c1[nH]c(=S)n(Cc2ccc(F)cc2)c(O)c1C=NCC1CCCO1 (configuration not stated)	none
CCN1/C(=C\C=C\C2=[N+](CC)c3ccccc3C2(C)C)C(C)(C)c2ccccc21	CHRM1 antagonist 96.4, CHO-K1 Ca antag 94.4, CHRM1 agonist 387.8, M1 ag parental 313.2
C(=NN1CCCCCC1)c1c[nH]c2ccccc12	none
Cc1ccc(NS(=O)(=O)c2ccc(OCC(=O)N3CCN(C)CC3)cc2)cc1	none
CC/C(=N\Nc1ccccc1)c1c(O)n(C)c(=O)n(C)c1=O	none
Cc1ccc(CC(=O)N2CCN(Cc3ccccc3)CC2)cc1	none
CCOC(=O)c1cccc(C2=C(CNC(C)=O)[C@H]3CC[C@@H](C2)N3Cc2ccccc2)c1	CHRM1 antagonist 31.1
OC(CC#CCN1CCCCCC1)(c1ccccc1)C1CCCC1 (configuration not stated)	CHRM1 antagonist 99.5, M1 ag parental 16.5
CN1CCC2(CC1)N=C(c1ccc(F)cc1)C(=S)N2	CHRM1 antagonist 26.1
Clc1cccc(N2CCNCC2)c1	CHO-K1 Ca antag 26.4
COc1cc2c(cc1OC)[C@@H]1C(=O)c3ccc4c(c3O[C@@H]1CO2)C[C@H](C(C)C)O4	CHO-K1 Ca antag 29.0
Nc1cc(N2CCNCC2)ccc1[N+](=O)[O-]	none
COc1cccc(C2(O)CCN(Cc3ccncc3)CC2)c1	CHO-K1 Ca antag 24.2
C[N+]1(C)[C@@H]2CC[C@H]1CC(OC(=O)C(c1ccccc1)c1ccccc1)C2 (some centres not stated)	CHRM1 antagonist 101.5
CCCc1cc(=O)oc2cc(OCC(=O)N3CCN(Cc4ccc5c(c4)OCO5)CC3)ccc12	none
CN(C)CC#CCn1c2ccccc2c2ccccc21	none
Cc1cc(C=C(C#N)C#N)ccc1N1CCCC1	M1 ag parental 16.5
CN1CCC(OC(=O)C2c3ccccc3Oc3ccccc32)CC1	CHRM1 antagonist 98.8
COC(=O)C(O)(c1c[nH]c2ccccc12)C(F)(F)F (configuration not stated)	none
CC(=O)Nc1ccc(OC(=O)N2CCCCC2)cc1	none
COc1cccc(N2C(=O)NC(=O)/C(=C/c3ccc([N+](=O)[O-])s3)C2=O)c1	none
COc1cccc(N2CCN(Cc3ccc(Cl)cc3)CC2)c1	none
C=CCn1c(O)c(C(C)=Nc2cc(OC)ccc2OC)c(=O)[nH]c1=O	none
COC(=O)C1=C(c2ccc(OCc3ccccc3)c(F)c2)C[C@@H]2CC[C@H]1N2C	CHRM1 antagonist 28.7
COC(=O)C1=C(c2ccc(F)cc2OCc2ccccc2)C[C@@H]2CC[C@H]1N2C	none
Cc1ccc(N2C(=O)NC(=O)/C(=C/c3cnc(-c4ccccc4)nc3)C2=O)cc1C	none
Oc1ccc(Cl)c(Cl)c1Cl	CHRM1 antagonist 24.3
CC1(C)C(=O)CC[C@@]2(C)C1=CCC1C2CC[C@]2(C)C(=O)CCC12 (some centres not stated)	none
O=C(Oc1ccc([N+](=O)[O-])cc1)N1CCC(N2CCCCC2)CC1	CHRM1 antagonist 85.4
C#C[C@]1(O)CCC2C3C(=O)C=C4C=CCC[C@]4(C)C3CC[C@@]21C (some centres not stated)	none
COC(=O)C1=C(c2ccc(OCc3ccccc3)cc2)C[C@@H]2CC[C@H]1N2C	CHRM1 antagonist 33.7
N#CC(C#N)=Cc1ccc(N2CCOCC2)cc1	none
CCC(=NCCc1c[nH]c2ccccc12)c1c(O)n(C)c(=O)n(C)c1=O	CHRM1 antagonist 26.1, CHO-K1 Ca antag 24.0, M1 ag parental 15.8
C#CC1(O)CCC2C3CCC4=CC(=O)CCC4=C3C=CC21C (configuration not stated)	M1 ag parental 16.0
C(#CCN1CCCCC1)COCc1ccccc1	none
Cc1ccc(CN2C3CCCC2CC(NC(=O)Nc2cccc(F)c2)C3)cc1 (configuration not stated)	CHRM1 antagonist 37.7
O=C(COc1ccccc1)NCCc1cnc[nH]1	none
S=C1CN=C(c2ccccc2)c2cc(Cl)ccc2N1	CHRM1 agonist 46.0
CC1(C(O)(C#CCN2CCCCC2)c2ccccc2)CCCC1 (configuration not stated)	CHRM1 antagonist 100.0
CC(=O)c1cn(Cc2ccccc2C#N)c2ccccc12	CHO-K1 Ca antag 27.7, M1 ag parental 16.9
Brc1ccc2[nH]cc(/C=N/N3CCCCC3)c2c1	CHRM1 agonist 32.1
CCOC(=O)[C@]12Cc3cc(C)ccc3[C@H]1N(C1CCCCC1)C(=O)c1cc(OC)ccc12	CHO-K1 Ca antag 24.5 (no result: CHRM1 antagonist, CHRM1 agonist, M1 PAM)
C[C@@H]1CN([C@H](C)CO)C(=O)CCCn2nncc2CO[C@@H]1CN(C)C(=O)Oc1ccccc1	none
C=C1C(=O)O[C@@H]2C[C@@H](C)[C@@H]3C=CC(=O)[C@@]3(C)[C@@H](O)[C@H]12	none
CCn1cc(C(=O)N2CCOCC2)c2ccccc21	none
ClC1C(Cl)C(Cl)C(Cl)C(Cl)C1Cl (configuration not stated)	CHRM1 agonist 46.6!
CCOC(=O)C1C(=O)NC2(C)CC1c1cc(OC)ccc1O2 (configuration not stated)	none
CCC(C)N1CCN(C(=O)Cc2ccccc2)CC1 (configuration not stated)	CHRM1 antagonist 41.1, CHO-K1 Ca antag 25.5
CC(C)c1ccc(N2C(=O)NC(=O)/C(=C\c3cnc(-c4ccccc4)nc3)C2=O)cc1	M1 PAM 26.3
CC(=NCCC1=CCCCC1)c1c(O)n(-c2ccccc2)c(=O)[nH]c1=O	none
C/C(=N\NC(=S)Nc1ccccc1)c1c(O)n(C)c(=O)n(C)c1=O	M1 ag parental 22.5
